High-throughput results from PubChem.
Cruzain Triton: cruzain (T. cruzi) inhibition with detergent. Potency, µM, for inactives: max response, negative = inhibition, most hits filed as inhibitors. P25779. 0.43% of 200,000 active. AID 1478. purified cruzain, Z-FR-AMC fluorescence, 0.01% Triton;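 also: plate controls were neutral wells for no effect and buffer without enzyme for full effect; nearly all actives have a fitted effect of over 40% in size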
Target sequence (P25779 123-467 limits assumed): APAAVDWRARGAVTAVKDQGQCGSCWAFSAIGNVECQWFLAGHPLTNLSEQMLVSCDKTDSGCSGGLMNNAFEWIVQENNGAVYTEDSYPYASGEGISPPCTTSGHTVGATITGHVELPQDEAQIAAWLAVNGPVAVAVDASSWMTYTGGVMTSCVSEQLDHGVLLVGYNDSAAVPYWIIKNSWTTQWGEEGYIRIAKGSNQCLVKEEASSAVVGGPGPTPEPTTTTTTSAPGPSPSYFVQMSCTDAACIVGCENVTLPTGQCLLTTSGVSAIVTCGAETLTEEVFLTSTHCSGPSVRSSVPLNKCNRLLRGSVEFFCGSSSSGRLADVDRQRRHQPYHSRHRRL
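Purified cruzain (1.5 nM final) was preincubated with compounds for 15 min at room temperature in 100 mM sodium acetate pH 5.5, 5 mM DTT, 0.01% Triton X-100. Reaction started with 2 uM Z-FR-AMC; AMC fluorescence change over 60 s gave activity.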
Cruzain noTriton: inhibitors of Trypanosoma cruzi cruzain without detergent. P25779. purified cruzain, Z-FR-AMC fluorescence, no detergent. Potency, µM, without a hit: max response, negative = inhibition, usual class: inhibitors. 2.3% of 200,000 active. AID 1476;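 also: plate controls were enzyme without inhibitor for no effect and buffer without enzyme for full effect; nearly all actives have a fitted effect of over 40% in size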
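Purified cruzain at 1.5 nM, pre-incubated 15 min with compound at room temperature in 100 mM sodium acetate pH 5.5, 5 mM DTT, 0.00005% Triton X-100. Reaction started with 2 uM Z-FR-AMC; AMC fluorescence increase over 60 s gives rate.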
NS1 inh: inhibitors of influenza NS1 protein function; Potency, µM (highest dose often 46.1 µM), for the others: at the top dose activity, positive = more growth; 0.4% of 270,000 active; AID 2326; calls by dose curve; also: actives are rising curves; nearly all actives have a fitted effect of over 50% in size
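Recovery from NS1-induced slow growth read by OD600 in budding yeast switched to galactose assay medium (pH 6.0, -URA) at 1:100 dilution. Compound 23 nl per well; the matching strain lacking NS1 serves as control.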
Starred values were filed as active, the others as inactive; ? = inconclusive; / = no result shown. The entries come from a sample that favours hits as a whole. Unless noted, calls follow the shape of the dose curve; as a rule, active = well fitted curve in the direction sought with a large enough effect; inconclusive = small, poorly fitted or top-dose-only effect, or another doubt; inactive = no such curve, though single readings can be large; an effect the other way counts as inactive or inconclusive. Potency is read from the fitted curve at half-maximal effect.

SMILES | Cruzain Triton | Cruzain noTriton | NS1 inh
CCCCC/C=C\C/C=C\C/C=C\C/C=C\CCCC(=O)C(F)(F)F | 4% | 12% | /
COc1ccc(C2c3[nH]c4ccc(OC)cc4c3CCN2C(=O)Nc2ccccc2)cc1 (stereo not given) | -6% | 25µM* | /
COc1ccc(Cl)cc1NC(=O)CSc1nc(N2CCCCC2)nc(N2CCCCC2)n1 | 6% | 16µM* | -10%
O=[N+]([O-])c1ccc(N2CCNCC2)cc1NC1CC1 | -6% | 1% | 5%
CC(C)c1ccc(NC(=O)Cn2cc(S(=O)(=O)N3CCN(c4ccccc4F)CC3)c3ccccc3c2=O)cc1 | -2% | 7.9µM* | /
O=C(Nc1cccnc1)c1cccc(-c2cc3ccccc3oc2=O)c1 | / | / | 4%
Cc1ccc(C2=Nc3ccccc3N(CC(=O)NCc3ccccc3Cl)C(=O)C2)cc1C | -10% | 25µM* | /
Cc1ccc(CCNS(=O)(=O)c2c(C)nc3sc(C)c(C)n3c2=O)cc1 | -2% | -8% | /
Cc1cc(OC(C)C(=O)Nc2c(C(=O)c3ccc(F)cc3)oc3ccccc23)ccc1Cl (stereo not given) | 0% | -8% | /
CCCCOc1ccc(NC(=O)CSc2ccc(C(=O)O)cn2)cc1 | -2% | -14% | /
Cc1ccc(C)c(SCC(=O)Nc2cccc(S(=O)(=O)NC3=NCCCCC3)c2)c1 | -5% | -2% | -14%
N#Cc1cccc(NC(=O)CSc2ccc3c4c(cccc24)C(=O)c2ccccc2-3)c1 | 2% | 10µM* | 8%
Cc1cccn2c(=O)c3cc(C#N)c(=O)n(-c4nnc(SCc5ccc(Cl)cc5)s4)c3nc12 | -6% | 20µM* | /
Cc1ccc(-n2nc(C)c(C3C(C#N)=C(N)Oc4c3c(=O)oc3ccccc43)c2Cl)cc1 (stereo not given) | 0% | 20µM* | 13%
CC1=CC2C(C)(C)CC(=O)C[C@]2(C)CC1COc1ccc2c(c1)CC(=O)C=C2 (stereo not given in full) | -8% | -13% | /
CCCCOC(=O)c1ccc(Nc2ncnc3[nH]ncc23)cc1 | 1% | -2% | /
CCOc1ccc(Cl)cc1CNCCCSc1nnnn1C | 1% | 0% | /
O=C(NS(=O)(=O)c1ccc(F)cc1)O[C@@H]1C(=O)c2cc(Br)ccc2O[C@H]1c1ccc2c(c1)OCO2 | -1% | -9% | /
O=C1NCCCc2c1oc1cc(Br)c(O)c(Br)c21 | -1% | -10% | 2%
Cc1ccccc1OCc1nc(-c2ccc(NC(=O)c3ccco3)cc2)no1 | -5% | 2% | -44%
CSCCC(NC=O)C(=O)NC(CC(C)C)C(=O)NC(Cc1ccccc1)C(=O)O (stereo not given) | 5% | 5% | /
CCC(C)NC(=O)c1cc(-c2cccs2)nc2ccccc12 (stereo not given) | / | / | 0%
Cc1ccc2c(Cl)c(C(=O)Nc3ccc4c(c3)OCO4)sc2c1 | -3% | 20µM* | 20%
Cc1cccc(-n2c(C)cc(/C=C3\C(=N)N4N=C(CC(C)C)SC4=NC3=O)c2C)c1 | -3% | ? | 2%
CCOc1ccc(C2c3[nH]c4ccccc4c3CCN2C(=O)CCC2CCCC2)cc1 (stereo not given) | 3% | ? | /
SMILES | Cruzain Triton | Cruzain noTriton | NS1 inh
O=C(COC(=O)c1cccc([N+](=O)[O-])c1)c1ccc(OCc2ccccc2)cc1 | -3% | 25µM* | 0%
O=C(Nc1ccccc1)Nc1nnc(/C=C/c2ccccc2Cl)s1 | -4% | 25µM* | 24%
Cc1cc(C(=O)N/N=C/c2ccc(Cl)c([N+](=O)[O-])c2)c(C)n1-c1ccc(F)cc1 | 1% | 7.9µM* | 6%
O=c1oc2ccccc2cc1-c1nc(-c2cccc(Cl)c2)cs1 | 0% | -1% | /
O=C(NCc1ccccc1)N1CCc2c(sc3c2CCCC3)C1c1ccccc1 (stereo not given) | -2% | ? | /
COc1ccc(-c2nc3cncnc3n(-c3ccccc3)c2=O)cc1 | 5% | -14% | /
COc1ccc(-c2csc(N(CC3CCCO3)C(=O)c3ccc(C)cc3)n2)cc1 (stereo not given) | -4% | 20µM* | 6%
CCCCCn1c(CNC(=O)c2cccs2)nc2ccccc21 | -5% | 17% | -7%
CCNC(=S)N/N=C/c1ccc(OCCOc2ccccc2C)cc1 | 2% | 16µM* | 11%
Cc1cccc(NC(=O)c2cc3c(=O)n(Cc4ccco4)ccc3nc2C)c1 | -6% | ? | /
COc1ccccc1CN(Cc1cc2cc(C)ccc2[nH]c1=O)Cc1nnnn1Cc1ccco1 | -20% | -8% | 5%
Cc1[nH]nc2c1C(c1ccc(O)cc1)C1=C(CC(C)(C)CC1=O)N2 (stereo not given) | / | / | 2%
Nc1[nH]nc2c1NN(c1ccc(Cl)cc1Cl)N2 | -17% | 20µM* | 17%
